Where “and” joins values, the source holds several entries; their conditions need not be identical. Identical values can stand only once. Out of some 340,000 compounds screened, about 2,000 (0.59%) were called active. The full list was thinned out, with actives kept by preference. Unmarked numbers belong to inactive results. Cut-off read from the data, not from the text of the source: active = activation mostly above about 9.5% (no sharp cut-off); inactive = mostly below about 7.6%.

Sequence of 5-hydroxytryptamine receptor 5A (Homo sapiens) (P47898 whole entry, looked up): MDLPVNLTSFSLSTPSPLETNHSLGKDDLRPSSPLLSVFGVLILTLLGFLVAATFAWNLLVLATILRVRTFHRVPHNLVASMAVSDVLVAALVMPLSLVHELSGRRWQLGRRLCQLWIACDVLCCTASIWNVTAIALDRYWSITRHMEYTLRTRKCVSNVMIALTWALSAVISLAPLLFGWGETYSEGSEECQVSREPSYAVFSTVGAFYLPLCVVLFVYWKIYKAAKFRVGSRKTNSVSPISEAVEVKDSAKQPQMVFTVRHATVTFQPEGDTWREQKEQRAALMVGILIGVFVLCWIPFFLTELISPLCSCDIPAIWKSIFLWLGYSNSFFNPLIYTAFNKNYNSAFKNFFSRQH

This experiment addresses 5-hydroxytryptamine receptor 5A (Homo sapiens) (UniProt P47898). Briefly: activation of human 5-HT5A receptor – cell-based, luminescence, full-deck HTS, counter-screen for OPRM1-OPRD1 heterodimer agonist project, primary screen (AID 504692).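 Note: 0% = cells with vehicle only and 100% = reference agonist.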 The note with it: HTR5A agonist assay, at 9.3 µM, hits give high values.
Take `C[C@]12CC[C@H](O)C[C@H]1CC[C@@H]1C2CC[C@]2(C)[C@@H](C3=CC(=O)OC3)[C@@H](O)C[C@]12O` (stereo not given in full): the activation is 16.5%.

Turning to `CCCCCCCCCCCCn1ccc(=N)cc1`, the activation was 14.5% (active).

As for `Cc1ccc(-c2cc(C(=O)N3CCC4(CC3)OCCO4)no2)cc1`, the activation was 1.14%. As for `O=C(Cc1ccccc1)N1CCN(C2CCCCCC2)CC1`, the activation was 1.91%. Turning to `COC(=O)C(O)(c1ccc(NC(=O)c2ccco2)c(OC)c1)C(F)(F)F` (stereo not given), the activation was -2.39%. As for `CC[N+](CC)(CC)CCCCCCCCCC[N+](CC)(CC)CC`, the activation is 2.35%. As for `CC(C)Oc1cccc(C(=O)C2CCCN(C3CCOCC3)C2)c1` (stereo not given), the figure is 3.38%.

Regarding `CCOC(=O)c1c(C)c(C(=O)N2CCC3(CC2)OCCO3)c(C)n1CC`, the activation was 10.3% (active). Regarding `Cc1cc(C(=O)OCC(=O)Nc2c(F)cccc2F)c(C)n1C1CC1`, the activation was -0.58%. In the case of `COC1C(O)C(C)OC(OC2CCC3(C=O)C(CCC4C3CCC3(C)C(C5=CC(=O)OC5)CCC43O)C2)C1O` (stereo not given), the activation is 20% (active).

With `CCOP(=O)(OCC)C(O)c1ccc(OC)cc1OC` (stereo not given), the activation was -1.32%.

Consider `C/C=C/CC1(CC)C(=O)NC(=S)NC1=O`, for which the activation was 0.5%. Regarding `Oc1ccc2c3c1OC1[C@H](O)CC[C@@]4(O)[C@@H](C2)N(CC2CC2)CC[C@]314` (stereo not given in full), the activation is 2.68% and -1.51%.

With `CN(C)C(=O)Oc1cc(=O)n2c3c(cccc13)CCC2`, the activation is 2.56%.

For `COc1ccc(S(=O)(=O)NCc2ccc(C(=O)N3CCC4(CC3)OCCO4)cc2)cc1`, the activation was 3.27%.

Source of the values: PubChem BioAssay AID504692 (The Scripps Research Institute Molecular Screening Center, 2011).
